Source: PubChem BioAssay (NCI)
Compounds without any hit were thinned out: in the full panel of roughly 83,000, 20% have a hit.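 How to read the values: 0–100, growth inhibition (40 = 60% inhibited); 0, no net growth; -100 to 0, cell death (-40 = 40% of starting cells died; -100 = all dead).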 The source made the active and inactive calls. The calls were made as follows: active = growth percent below 10; inactive = the rest.

Test system: MDA-MB-468 breast
Experiment: NCI-60 one-dose screen, 48 h (100 = growth as untreated, 0 = no growth, -100 = all killed)
Conditions: 10 µM unless noted

| SMILES | growth |
| --- | --- |
| CS(=O)(=O)c1nccc(-c2c(-c3ccc(F)c(OCc4ccccc4)c3)nc3sccn23)n1 | -68.8% (active) |
| CC1(C)CC[C@]23CC[C@]4(C)[C@H](CC[C@@H]5[C@@]6(C)CC[C@H](NCO)C(C)(C)[C@@H]6CC[C@]54C)[C@H]2[C@H]1OC3 | -56.6% (active) |
| COc1cc2nc(-c3ccc(Cl)cc3)cc(OCCCN3CCCC3)c2cc1OC | 43.5% (inactive) |
| Cc1cc(C)c2c(n1)sc1c(Nc3ccc(OCc4ccccc4)cc3)ncnc12 | 101% (inactive) |
| CN1CCN(c2ccc(Nc3ncc4[nH]c(=O)n(Cc5ccccc5N)c4n3)cc2)CC1 | 111% (inactive) |
| COc1ccc2cc(Cn3cc[n+](Cc4ccc5ccccc5c4)c3)ccc2c1 | -22.9% (active) |
| CCS(=O)(=O)OCCCl | 94.9% (inactive) |
| CCOC(=O)/C(C#N)=C\Nc1ccc2ncnc(Nc3ccc(Cl)cc3Cl)c2c1 | 56.4% (inactive) |
| COc1cc(-c2nc3cc(Cl)c(Cl)cc3[nH]2)ccc1OCC(=O)N=Nc1c(O)[nH]c2ccccc12 | -86.3% (active) |
| COc1cc2nc(Cl)nc(Nc3cccc(C4=Nc5c(N)nc(N)nc5NC(c5ccc6c(c5)OCO6)C4)c3)c2cc1OC (stereo unspecified) | 81.7% (inactive) |
| FC(F)(F)c1cccc(-n2nnc3cnc(Nc4ccc(N5CCCCC5)cc4)nc32)c1 | 68.7% (inactive) |
| Oc1ccc(Cn2cc3c(c2-c2ccccc2)CCc2cnoc2-3)cc1 | 89.2% (inactive) |
| CCOC(=O)c1c(NC(=O)c2cccc(C(F)(F)F)c2)sc2c(CN3CCN(C)CC3)c(O)ccc12 | -2.41% (active) |
| ClC1=C(Br)C(Br)(Br)C(=C(Br)Br)C1(Br)Br | 74.4% (inactive) |
| COC(=O)C[C@@H]1CC=CC(=O)/C1=C(O)/C=C/c1ccccc1 | -85.5% (active) |
| CCCCCCC(=O)Nc1ncc(Cc2ccc(C)cc2)s1 | 28.4% (inactive) |
| CC(C)(C)[Si](C)(C)O[C@H]1C(=O)C=CN2CC=C[C@@H]12 | 99.4% [100 µM] (inactive) |
| C=C[C@]1(C)C=C2C(=O)[C@@]3(O)OC(=O)[C@@]4(CCCC(C)(C)[C@H]34)[C@@]2(O)CC1 | -84.4% (active) |
| O=C1c2ccccc2OC=C(c2ccccc2)N1CCCCN1CCCCC1 | -6.27% (active) |
| Cc1cc(N(CCNc2ccnc3cc(Cl)ccc23)Cc2ccco2)nc(Cl)n1 | -33.5% (active) |
| O=C(Nc1ccc(Nc2ccncc2)cc1)c1ccc(C(=O)Nc2ccc(Nc3ccncc3)cc2)cc1 | 2.69% (active) |
| Cc1cc2c(c(C)c1Cl)C(=O)/C(=C/c1ccc(O)c(O)c1)O2 | 109% (inactive) |
| COC1=CC(c2ccc[nH]2)=N/C1=C\c1[nH]c(C)c(C(=O)CCCCCCCCC(=O)O[C@H]2CC[C@H]3C4CCc5cc(O)ccc5C4CC[C@]23C)c1C (stereo partly specified) | 37.5% (inactive) |
| COC(=O)C(Cc1ccccc1)n1cc(COc2nc(Cl)nc(Nc3ccc(Cl)cc3)n2)nn1 (stereo unspecified) | 69.1% (inactive) |
| C#CCOc1ccc(C2=NN(CCCC)C3N=C(Cl)c4ncn(CCCC)c4N23)cc1OCC#C (stereo unspecified) | 80.4% (inactive) |
| CCN(CC)P(=O)(N(CC)CC)N(CCCSC/C=C(\C)CC/C=C(\C)CCC=C(C)C)CCCN1CCN(C)CC1 | 92.4% (inactive) |
